Bioassay records as filed in PubChem BioAssay.
Only some compounds are listed: those with a hit (about 12% of all), similar ones and a draw of the others.
HP1b chromo inh: inhibitors of HP1-beta chromodomain binding to methylated histone tails | AID 540317 | AlphaScreen HP1-beta / biotin-H3K9me3 peptide binding | P83916 | 390,000 tested, 0.56% active | Potency, µM (titrated, usually from 114 µM), hits mostly inhibitors; also: nearly all actives have a fitted effect of over 70% in size
Target sequence (P83916 whole entry, looked up): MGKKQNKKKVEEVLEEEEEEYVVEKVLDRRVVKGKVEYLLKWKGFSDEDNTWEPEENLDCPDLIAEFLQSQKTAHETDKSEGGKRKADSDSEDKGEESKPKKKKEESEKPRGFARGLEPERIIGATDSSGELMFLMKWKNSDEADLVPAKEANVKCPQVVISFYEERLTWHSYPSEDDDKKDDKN
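Compound inhibition of the preformed complex between 50 nM HP1-beta and 50 nM biotinylated H3K9me3 peptide was read by AlphaScreen. Buffer was PBS pH 7.4 with 0.01% Tween-20. Incubations ran 30 min at room temperature, with 10 ug/mL donor/acceptor beads.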
G9a inh: blocks human histone lysine methyltransferase G9a | G9a H3K9 monomethylation, AlphaScreen, 2 h | 350,000 tested, 8.8% active | Potency, µM (series often up to 102 µM), actives largely listed as inhibitors; also: nearly all actives have a fitted effect of over 75% in size
Target sequence (Q96KQ7 913-1193 limits assumed): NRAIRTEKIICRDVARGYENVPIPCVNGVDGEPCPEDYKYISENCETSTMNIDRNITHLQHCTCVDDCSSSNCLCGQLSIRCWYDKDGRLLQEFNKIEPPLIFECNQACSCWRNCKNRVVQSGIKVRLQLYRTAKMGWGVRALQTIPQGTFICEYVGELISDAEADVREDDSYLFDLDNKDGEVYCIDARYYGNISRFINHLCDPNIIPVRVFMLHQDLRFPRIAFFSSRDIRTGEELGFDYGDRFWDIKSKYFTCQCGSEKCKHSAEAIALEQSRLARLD
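G9a (20 nM) was preincubated 15 min with compound, then reacted 2 h at room temperature with 500 nM biotin-H3K9 peptide and 20 µM SAM. Monomethyl-H3K9 detected by AlphaScreen using anti-H3K9me1 antibody.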
JMJD2A Tudor inh: JMJD2A Tudor domain (human) inhibition; 390,000 tested, 4.4% active; O75164; Potency, µM (doses to about 114 µM), usual class: inhibitors; AlphaScreen JMJD2A-Tudor / H3K4me3 peptide binding; also: nearly all actives have a fitted effect of over 50% in size
TDP1 inh: TDP1 (human) enzyme inhibition; recombinant TDP1, AlphaScreen DNA substrate cleavage; Q9NUW8; 350,000 tested, 0.28% active; Potency, µM (doses to about 130 µM), hits mostly inhibitors; also: nearly all actives have a fitted effect of over 40% in size
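E. coli-derived human Tdp1, 1 nM final. Cpd preinc 15 min RT; substrate 15 nM final, 5 min RT; AS bead mix 10 ug/ml final, 10 min RT. Signal loss = tyrosine-FITC cleavage. No-enzyme wells = max signal.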
BAZ2B inh: inhibitors of human BAZ2B bromodomain | Q9UIF8 | AlphaScreen BAZ2B-H3K14Ac peptide displacement | Potency, µM (series often up to 114 µM), usual class: inhibitors | 360,000 tested, 4.4% active | AID 504333; also: nearly all actives have a fitted effect of over 60% in size
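Inhibition is scored as reduced AlphaScreen emission. The BAZ2B/b-H3(5-23)K14Ac complex (50 nM each) in PBS pH 7.4, 0.01% Tween-20 meets compound (up to 110 uM) for 30 min at RT before bead addition.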
Sfp PPTase inh: inhibitors of Bacillus subtilis Sfp phosphopantetheinyl transferase | Biochemical Sfp PPTase activity, qHTS | 310,000 tested, 3.5% active | AID 1490 | Potency, µM, most hits filed as inhibitors | Q9F4F7;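 also: the enzyme is Sfp with the accession as filed and its product quenches rhodamine fluorescence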
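After 15 min at room temperature with compound, 15 nM Sfp received 5 uM rhodamine-CoA plus 12.5 uM BHQ-2-ybbR (50 mM Hepes pH 7.6, 10 mM MgCl2). Rate came from the fluorescence difference over 30 min, ex 525/em 598 nm.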
A number is an active result; [ ] = dose if it differs, or a comment. Calls follow the shape of the dose curve; as a rule, active = well fitted curve in the direction sought with a large enough effect; inconclusive = small, poorly fitted or top-dose-only effect, or another doubt; inactive = no such curve, though single readings can be large; an effect the other way counts as inactive or inconclusive.

Cc1cc(F)ccc1NC(=O)C1CCN(C(=O)c2cnn(-c3ccccc3)c2-n2cccc2)CC1 was read as HP1b chromo inh inactive, G9a inh inactive, JMJD2A Tudor inh inactive, TDP1 inh inactive and BAZ2B inh inactive.
For S=c1[nH]nc(COc2ccc(Cl)cc2)o1 the results were HP1b chromo inh inactive, G9a inh 3.98µM, JMJD2A Tudor inh 79.4µM, TDP1 inh inactive, BAZ2B inh inactive and Sfp PPTase inh inconclusive.
Cc1ccc(Cn2c(CO)cnc2SCC(=O)NCc2ccccc2Cl)cc1 was read as HP1b chromo inh inactive, G9a inh inactive, JMJD2A Tudor inh inactive, TDP1 inh inactive and BAZ2B inh inconclusive.
O=C(NCC1CC1)c1ccc2nc(-c3ccoc3)c(-c3ccoc3)nc2c1 was read as HP1b chromo inh inactive, JMJD2A Tudor inh inactive and TDP1 inh inactive.
`N#Cc1nc(Nc2cc(F)cc(F)c2)c2ncn(CCCO)c2n1` gave JMJD2A Tudor inh inactive.
Screening COc1ccc(NC(=O)CSc2nnc(NC(=O)Nc3ccc(OC)cc3)s2)cc1 returned HP1b chromo inh inactive, G9a inh inconclusive, JMJD2A Tudor inh inactive, TDP1 inh inactive and BAZ2B inh inactive.
`CN(CCC#N)C(=O)CC(Cc1ccccc1)C1CCOC(C)(C)C1` (stereo unspecified) gave HP1b chromo inh inactive, JMJD2A Tudor inh inactive[11.4 µM], BAZ2B inh inactive and Sfp PPTase inh inactive.
CCOc1ccccc1NC(=O)C1=C(C)Nc2ncnn2C1c1ccco1 (stereo unspecified) was read as HP1b chromo inh inactive, G9a inh inactive, JMJD2A Tudor inh inactive, TDP1 inh inactive and BAZ2B inh inactive.
`COC(=O)c1sccc1S(=O)(=O)N(CC(=O)Nc1cccc(C)c1C)c1ccc(C)c(C)c1` gave HP1b chromo inh inactive, G9a inh inactive, JMJD2A Tudor inh inactive, TDP1 inh inactive and BAZ2B inh inactive.
`CC(C)NC(=O)c1cc(-c2ccco2)nn1-c1ccc(Cl)cc1` gave HP1b chromo inh inconclusive, G9a inh 3.5µM, JMJD2A Tudor inh 35µM, TDP1 inh inactive, BAZ2B inh 50µM and Sfp PPTase inh 10µM.
`CSc1ccc(S(=O)(=O)N2CCC(C(=O)Nc3ccc(NC(C)=O)cc3)CC2)cc1` gave HP1b chromo inh inactive, G9a inh 40µM, JMJD2A Tudor inh inactive, TDP1 inh inactive, BAZ2B inh inactive and Sfp PPTase inh inactive.
For O=C(c1ccc(-n2cccn2)cc1)N1CCc2c([nH]c3ccccc23)C1c1ccccn1 (stereo unspecified) the results were HP1b chromo inh inactive, G9a inh inconclusive, JMJD2A Tudor inh inconclusive, TDP1 inh inactive, BAZ2B inh inconclusive and Sfp PPTase inh inactive.
For O=C(Nc1cc(-c2ccc(F)c(F)c2)no1)c1ccccc1F the results were HP1b chromo inh inactive, G9a inh inactive, JMJD2A Tudor inh inactive, TDP1 inh inactive and BAZ2B inh inactive.
For Cc1ccc(N(C)S(=O)(=O)c2ccc3c(c2)CCC(=O)N3)cc1C the results were JMJD2A Tudor inh inactive and TDP1 inh inactive.
For Cc1no[n+]([O-])c1COc1ccc(/C=C2\NC(=S)NC2=O)cc1 the results were HP1b chromo inh inactive, G9a inh inactive, JMJD2A Tudor inh inactive, TDP1 inh inactive, BAZ2B inh inactive and Sfp PPTase inh inactive.
`C/C(=N\N1CCN(c2ccc(Cl)cc2)CC1)c1cccc([N+](=O)[O-])c1` gave HP1b chromo inh inactive, G9a inh 22µM, JMJD2A Tudor inh inconclusive, TDP1 inh inactive, BAZ2B inh inconclusive and Sfp PPTase inh inactive.
Screening CCOCCCN(C)C1CCN(C(=O)c2oc3ccccc3c2NC(=O)Cc2ccc(F)cc2)CC1 returned HP1b chromo inh inactive, G9a inh inactive, JMJD2A Tudor inh inconclusive, TDP1 inh inactive, BAZ2B inh inactive and Sfp PPTase inh inactive.
C(=N\N1CCN(C2c3ccccc3-c3ccccc32)CC1)/c1ccncc1 was read as HP1b chromo inh inconclusive, G9a inh inconclusive, JMJD2A Tudor inh 45µM, TDP1 inh inactive, BAZ2B inh 35µM and Sfp PPTase inh inactive.
`COc1ccc(N2CCN(C(=O)COC(=O)CCOc3cc(C)ccc3C)CC2)cc1` gave HP1b chromo inh inactive, G9a inh 10µM, JMJD2A Tudor inh inactive, TDP1 inh inactive and BAZ2B inh inactive.
CSc1cccc(N2CC(C(=O)Nc3cccc(S(=O)(=O)N4CCCC4)c3)CC2=O)c1 (stereo unspecified) was read as HP1b chromo inh inactive, G9a inh 11.2µM, JMJD2A Tudor inh inconclusive, TDP1 inh inactive and BAZ2B inh inconclusive.
Cc1ccc(C)c(N2CCN(C3CCCC(C)C3)CC2)c1 (stereo unspecified) was read as HP1b chromo inh inactive, G9a inh inconclusive, JMJD2A Tudor inh inactive, TDP1 inh inactive, BAZ2B inh inactive and Sfp PPTase inh inactive.
Screening Cc1ccc(/C=N/NC(=O)CN2CCN(Cc3ccccc3Cl)CC2)o1 returned HP1b chromo inh inactive, G9a inh inactive, JMJD2A Tudor inh inactive, TDP1 inh inactive, BAZ2B inh inactive and Sfp PPTase inh inactive.
Screening COc1cccc(/C=C2/C(=O)NN(c3ccc(Br)cc3)C2=O)c1O returned HP1b chromo inh inactive, JMJD2A Tudor inh inconclusive, TDP1 inh inactive, BAZ2B inh inconclusive and Sfp PPTase inh inactive.
Cc1ccccc1NCc1ccc([N+](=O)[O-])s1 was read as HP1b chromo inh inconclusive, JMJD2A Tudor inh inconclusive, BAZ2B inh 50µM and Sfp PPTase inh inactive.
Screening CCOC(=O)c1c(N)sc(C)c1-c1ccccc1 returned G9a inh 17.8µM, TDP1 inh inactive and Sfp PPTase inh 35.5µM.
`CCN(C[C@H]1N[C@@](C)(C(=O)OC)[C@H]2C(=O)N(C)C(=O)[C@@H]12)C(=O)Nc1ccc(C(F)(F)F)cc1` gave HP1b chromo inh inactive, JMJD2A Tudor inh inactive and TDP1 inh inactive.
COc1ccc(-c2csc3ncnc(N4CCN(c5ccc(OC)cc5)CC4)c23)cc1 was read as HP1b chromo inh inconclusive, JMJD2A Tudor inh 32µM, TDP1 inh inactive, BAZ2B inh 10µM and Sfp PPTase inh inactive.
Screening O=C(c1ccc2c(c1)CCN2S(=O)(=O)c1ccc(Cl)cc1)N1CCN(c2ccccc2)CC1 returned HP1b chromo inh inactive, G9a inh inconclusive, JMJD2A Tudor inh inactive, TDP1 inh inactive and BAZ2B inh inconclusive.
Cc1ccc2[nH]c(=O)c3cc(C(=O)N4CCN(C(=O)c5ccco5)CC4)sc3c2c1 was read as HP1b chromo inh inactive, G9a inh inconclusive, JMJD2A Tudor inh inactive, TDP1 inh 56.2µM, BAZ2B inh inactive and Sfp PPTase inh inconclusive.
Screening O=S(=O)(Nc1c(O)ccc2ccccc12)c1cccc2ccccc12 returned HP1b chromo inh 79µM and JMJD2A Tudor inh 79µM.
For COc1ccc(C=O)c(OCc2cn(CC(=O)c3ccc(O)cc3)nn2)c1 the results were HP1b chromo inh inactive and JMJD2A Tudor inh 79µM.
O=C(O)c1cc(NN=C2c3ccccc3-c3ccccc32)ccc1Cl was read as HP1b chromo inh inactive, G9a inh 44.7µM, JMJD2A Tudor inh inactive, BAZ2B inh inconclusive and Sfp PPTase inh inactive.
